Drawing on PubChem BioAssay, this text covers red/green cell ratio (normalised) for 26 molecules.

Calls of active or inactive are those of the source.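 Rule for the calls: active = compounds killing one labelled cell type while sparing the other, by normalised counts and ratio limits, not self-fluorescent; inactive = the rest.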

A short description of the assay: differential killing of epithelial or mesenchymal cells, primary screen, imaging, PC-3E GFP, TEM4-18 mCherry, co-culture (AID 1345086).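 Note: normalised mesenchymal count divided by normalised epithelial count so high means epithelial killing; cells exposed to compound for 72 h before imaging.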 Conditions: imaging cell counts, at 1 µM, actives lie on both sides, counts scaled to control wells, 1 = unselective.
`NC(=O)C1CCCN1C(=O)C(Cc1cnc[nH]1)NC(=O)C1CCC(=O)N1` (stereo unspecified): the red/green cell ratio (normalised) was 1.11 (inactive).
For `OC[C@@H](O)[C@H](O)[C@@H](O)[C@H](O)CO` the value was 1.12 (inactive); for `COc1nc(N)nc2c1ncn2C1O[C@H](CO)[C@@H](O)[C@@H]1O` (stereo partly specified), 0.99 (inactive).
For `Nc1nc(NC2CC2)c2ncn(C3C=C[C@@H](CO)C3)c2n1` (stereo partly specified) the value was 1.14 (inactive).
For `CCN(CC)C(=O)C1(c2ccccc2)CC1CN` (stereo unspecified) the value was 0.9 (inactive).
With `Cc1cc(CC(C)CC(C)(C)C)n(O)c(=O)c1` (stereo unspecified) (tested in a mixture with another compound), the red/green cell ratio (normalised) is 0.92 (inactive).
As for `CC1/C=C/C=C/C=C/C=C/C=C/C=C/C=C/C(O[C@@H]2O[C@H](C)[C@H](O)[C@@H](O)[C@@H]2N)CC(O)C(C(=O)O)C(O)CC(=O)CC(O)CC(O)CC(O)CC(=O)CCCC(=O)CC(=O)OC1C(C)CC(C)C(O)CC(=O)c1ccc(N)cc1` (stereo partly specified), the red/green cell ratio (normalised) was 0.94 (inactive).
As for `CCCC[C@@H](CC)COC(=O)C(C#N)=C(c1ccccc1)c1ccccc1`, the red/green cell ratio (normalised) was 0.92 (inactive).
For `O=C1c2c(O)cccc2[C@@H](O[C@@H]2O[C@H](CO)[C@H](O)[C@@H](O)[C@H]2O)c2cc(CO)cc(O)c21` the value was 0.78 (inactive); for `Cc1cc2nc3c(=O)[nH]c(=O)nc-3n(C[C@@H](O)[C@@H](O)[C@@H](O)COP(=O)(O)O)c2cc1C`, 1.01 (inactive).
For `C#C[C@]1(O)CCC2C3CCc4cc(OC5CCCC5)ccc4C3CC[C@@]21C` (stereo partly specified) the value was 0.98 (inactive); for `CSCC[C@H](NC(=O)[C@H](Cc1c[nH]c2ccccc12)NC(=O)[C@H](C)NC(=O)OC(C)(C)C)C(=O)N[C@@H](CC(=O)O)C(=O)N[C@@H](Cc1ccccc1)C(N)=O`, 0.98 (inactive).
For `C[C@]12CCC(=O)C=C1[C@@H]1C[C@@H]1C1C2CC[C@@]2(C)C1[C@@H]1C[C@@H]1[C@@]21CCC(=O)O1` (stereo partly specified) the value was 0.65 (inactive).
Take `COc1c(O)cc2c(c1O)[C@H]1O[C@H](CO)[C@@H](O)[C@H](O)[C@@H]1OC2=O`: the red/green cell ratio (normalised) was 0.9 (inactive).
For `CC(C)(O)c1ccccc1CC[C@@H](SC1(CC(=O)O)CC1)c1cccc(/C=C/c2ccc3ccc(Cl)cc3n2)c1` the value was 1.02 (inactive); for `CC(C)C/C=C/C=C\C(=O)N[C@@H](CC(N)=O)C(=O)N[C@@H]1C(=O)N[C@H](c2ccc(O)cc2)C(=O)N[C@H](CCCN)C(=O)N[C@H]([C@H](C)O)C(=O)N[C@@H](c2ccc(O)cc2)C(=O)N[C@H](c2ccc(O)cc2)C(=O)N[C@@H]([C@H](C)O)C(=O)N[C@@H](Cc2ccccc2)C(=O)N[C@H](CCCN)C(=O)N[C@@H](c2ccc(O[C@@H]3O[C@H](CO)[C@H](O)[C@@H](O)[C@@H]3O[C@@H]3O[C@H](CO)[C@@H](O)[C@H](O)[C@H]3O)cc2)C(=O)NC(C(C)O)C(=O)N[C@@H](c2ccc(O)cc2)C(=O)NCC(=O)N[C@@H](CC(C)C)C(=O)N[C@H](C)C(=O)N[C@@H](c2ccc(O)c(Cl)c2)C(=O)O[C@@H]1C(N)=O` (stereo partly specified), 0.89 (inactive).
For `O=C1SCN(Cc2ccccc2)CN1Cc1ccccc1` the value was 0.9 (inactive).
For `CC(=O)[C@H]1CCC2C3CC=C4C[C@@H](OC(=O)CCC(=O)O)CC[C@]4(C)C3CC[C@@]21C` (stereo partly specified) the value was 0.87 (inactive).
Consider `NC(=O)c1ncn(C2O[C@H](CO)[C@@H](O)[C@H]2O)c1N` (stereo partly specified), for which the red/green cell ratio (normalised) was 0.89 (inactive).
For `CO/N=C(/C(=O)N[C@@H]1C(=O)N2C(C(=O)OCSC(=O)c3ccco3)=CCS[C@H]12)c1csc(N)n1` the value was 0.72 (inactive); for `CC(=O)[C@@]12O[C@](C)(c3ccccc3)O[C@@H]1CC1C3CCC4=CC(=O)CC[C@]4(C)C3CC[C@@]12C` (stereo partly specified), 1.21 (inactive); for `CC(=O)c1ccc2c(c1)Sc1ccccc1N2CCCN1CCN(CCO)CC1`, 1.02 (inactive).
Regarding `CO/N=C(/C(=O)NC1C(=O)N2C(C(=O)O)=C(CSc3nnnn3C)CSC12)c1csc(N)n1` (stereo unspecified), the red/green cell ratio (normalised) is 0.91 (inactive).
For `O=c1[nH]c(=O)n([C@H]2C[C@H](O)C(CO)O2)cc1I` (stereo partly specified) the value was 0.98 (inactive).
For `CC(=O)OC1CC2CCC1(C)C2(C)C` (stereo unspecified) the value was 1.03 (inactive).
For `C[C@@H]1CC2C3CCC4=CC(=O)C=C[C@]4(C)[C@@]3(F)[C@@H](O)C[C@]2(C)[C@H]1C(=O)CO` (stereo partly specified) the value was 1.08 (inactive).
